Screens (PubChem)
An excerpt weighted towards active compounds, which were near 3% of everything screened.
BioA inh: blocks M. tuberculosis BioA enzyme activity; purified M. tuberculosis BioA enzyme, plate reader; inhibition, % at 9.99 µM; 360,000 tested, 0.096% active; AID 602481; in the data active means inhibition above about 40%; inconclusive means no clear call, values can overlap the other calls
FBA Mtb inh: inhibits M. tuberculosis FBA enzyme. P9WQA3. 360,000 tested, 2.3% active. inhibition, % at 1 µM. purified M. tuberculosis FBA, fluorescence read-out; in the data active means inhibition above about 27%;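 further: 0% = vehicle and 100% = reference inhibitor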
FadD28 FP inh: inhibitors of Mycobacterium tuberculosis FadD28 bisubstrate binding. FadD28 bisubstrate probe binding, fluorescence polarization. inhibition, % at 12.5 µM. 360,000 tested, 0.22% active; in the data active means inhibition above about 8.5%, passing the limit was not always enough; inconclusive means no clear call, values can overlap the other calls
Rv3671c protease: Rv3671c (M. tuberculosis) protease inhibition; P9WHR9; inhibition, % at 5.96 µM; 320,000 tested, 0.048% active; in the data active means inhibition above about 38%;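 further: extracellular domain of Rv3671c used as enzyme; 0% = enzyme with DMSO and 100% = no enzyme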
Target sequence (P9WHR9 whole entry, looked up, the tested form may be a part): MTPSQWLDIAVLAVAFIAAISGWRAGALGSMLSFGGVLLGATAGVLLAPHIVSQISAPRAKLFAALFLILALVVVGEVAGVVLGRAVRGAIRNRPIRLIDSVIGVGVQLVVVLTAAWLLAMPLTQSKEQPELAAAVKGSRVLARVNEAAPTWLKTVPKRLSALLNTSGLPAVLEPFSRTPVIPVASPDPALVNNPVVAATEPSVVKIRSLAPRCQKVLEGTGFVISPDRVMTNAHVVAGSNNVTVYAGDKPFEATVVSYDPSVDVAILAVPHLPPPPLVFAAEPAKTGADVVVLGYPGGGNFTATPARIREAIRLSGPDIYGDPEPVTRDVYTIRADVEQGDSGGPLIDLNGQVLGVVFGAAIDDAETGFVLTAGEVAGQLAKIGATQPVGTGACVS
GDH-TPI counter: counter-screen for M. tuberculosis FBA inhibitors: GDH-TPI coupled enzymes | GDH-TPI coupled enzyme counterscreen, NADH absorbance | inhibition, % at 4.8 µM | 360,000 tested, 1.2% active | AID 588335; in the data active means inhibition above about 30%;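 further: 0% = DMSO wells and 100% = wells lacking the enzyme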
* hit, by the source's call; u = inconclusive; x = not tested or not shown; + = active, no number.

SMILES	BioA inh	FBA Mtb inh	FadD28 FP inh	Rv3671c protease	GDH-TPI counter
O=[N+]([O-])c1ccccc1C(=Nc1ccccc1)c1c(O)cc(O)cc1O	0.0	0.1	1.4	x	32.4*
CCOC(=O)c1c(-c2ccc(OC)cc2)oc2ccc(OC(=O)N(C)C)cc12	-1.5	+	-5.7	-6.3	14.5
CSc1ccc(/C=N/n2nnnc2N)cc1	-0.8	17.7	-1.6	-0.8	43.2*
C[C@@H]1CN([C@H](C)CO)C(=O)Cc2cc(NC(=O)C3CCCCC3)ccc2O[C@@H]1CN(C)CC1CC1	0.2	x	x	x	x
COc1cccc(-c2ccc3c(c2)[C@@H]2[C@@H](CCN2S(=O)(=O)c2ccccc2F)[C@H](CO)N3)c1	-0.3	x	x	x	x
COc1cc(OC)cc(C(=O)Nc2cc(-c3cn4cccnc4n3)ccc2C)c1	x	+	-5.4	2.6	10.8
O=C(O)c1ccc(N/N=C/c2ccc(OC(=O)c3ccccc3Cl)cc2)cc1	x	-0.8	1.5	16.0	40.7*
C[C@@H]1CN([C@@H](C)CO)C(=O)Cc2cc(NC(=O)CCC(F)(F)F)ccc2O[C@H]1CN(C)C(=O)Nc1ccccc1	0.2	x	x	x	x
Nc1c(C(=O)NCCN2CCOCC2)c2nc3ccccc3nc2n1-c1ccccc1	1.6	148.7*	-4.2	-11.0	27.5
CCOc1ccc(C2=CS/C(=C(\C#N)c3nnc4n3CCCCC4)N2CC)cc1	-2.8	-0.9	-1.5	-2.7	31.9*
Cc1ccc2nc(-c3ccncc3)cc(-c3ccccc3)c2c1	1.0	7.0	-5.7	-5.3	10.7
O=C(O)COc1c(-c2ccccc2)oc2ccccc2c1=O	9.0	1.8	-0.7	3.2	9.6
NS(=O)(=O)c1ccc(NC(=S)NC(=O)c2ccc(Br)o2)cc1	0.0	-0.1	0.0	-1.5	6.3
CCCNC(=O)N[C@@H]1CC[C@H](CCn2cc(C3CCCC3)nn2)O[C@@H]1CO	0.5	x	x	x	x
COc1ccc(C2CC(C(C)(C)C)=NN2c2ccc(S(N)(=O)=O)cc2)cc1 (stereo unspecified)	2.1	-0.5	1.9	x	12.5
COc1cc(/C=C2/C(=O)N(c3ccc([N+](=O)[O-])cc3)N=C2N2CCOCC2)ccc1O	1.6	-6.5	0.9	-181.9	38.8*
COC(=O)c1ccc(-c2sc3nc(N4CCOCC4)c4c(c3c2N)CCCC4)o1	x	x	x	8.3	x
COC(=O)c1ccc(/C=N/NC(=O)CC(=O)NC(C)C)cc1	-0.6	-2.7	-3.2	-4.9	2.8
CN(C)c1ccc(C=NCCC2(c3ccccc3)CCOC(C)(C)C2)cc1 (stereo unspecified)	-1.8	0.2	-1.3	-4.4	55.6*
O=C(NCC1CCCCC1)[C@H]1N[C@H]2c3ccc(C4=CCCC4)c(=O)n3C[C@H]2[C@@H]1CO	-0.1	x	x	x	x
COc1ccccc1NCC(=O)N/N=C/C=C/c1ccccc1	x	-0.6	-3.2	7.9	13.7
COC(=O)N(C)c1nc2ccccc2s1	-0.6	-0.5	0.2	3.5	11.5
Cc1ccc(NC(=O)N2CCN(c3ncccc3C(F)(F)F)CC2)cc1	x	1.4	-0.8	1.5	13.1
N#C[C@@H]1[C@@H](c2ccccc2)[C@@H](CO)N1C(=O)c1ccccc1F	0.2	x	x	x	x
CCCCc1cc(=O)oc2c(CN3CCN(C)CC3)c(O)ccc12	-0.5	+	1.2	-2.3	21.3
SMILES	BioA inh	FBA Mtb inh	FadD28 FP inh	Rv3671c protease	GDH-TPI counter
COc1ccc(CN(C)C[C@H]2OCCCC[C@H](C)Oc3ccc(NS(C)(=O)=O)cc3C(=O)N([C@@H](C)CO)C[C@@H]2C)cc1	0.3	x	x	x	x
N#Cc1nc(-c2cccs2)oc1NCCc1ccccc1	x	+	0.2	6.4	14.5
O=S(=O)(Nc1ccc(-c2cnco2)cc1)c1ccccc1	x	0.5	-1.5	-7.7	-6.4
Cc1c(Cl)cccc1-n1c(SCC(=O)NCc2cccs2)nnc1-c1ccncc1	13.7	-1.9	-0.3	-1.2	7.5
Cc1ccsc1/C=N/NC(=O)c1c[nH]c2ccccc12	-0.1	7.4	-3.4	-6.4	44.6*
CCCCNC(=O)CCC(=O)Nc1ccc2nc(N3CCC(C)CC3)cc(C)c2c1	x	68.3*	-3.7	-12.2	9.0
CC(C)CC(=O)OCc1cn(-c2ccccc2)nn1	0.2	0.0	-4.5	0.8	-7.0
COc1ccc(-c2cc(-c3ccccc3)nc(Cl)n2)cc1OC	-0.7	11.7	-6.1	-16.5	32.9*
O=[N+]([O-])c1ccc(Cl)cc1NCC1CCCO1 (stereo unspecified)	-1.2	-5.8	-0.7	-4.1	13.0
Cc1ccc(NC(=S)N/N=C/c2ccc(OCCC(C)C)cc2)c(C)c1	2.3	2.8	-1.6	-3.3	35.9*
Cc1ccc(NC(=O)/C(=C\C=C\c2ccccc2)NC(=O)c2ccccc2)cc1	-1.9	0.3	-1.8	-16.3	51.2*
CNc1cncc(-c2cccc(NS(C)(=O)=O)c2)n1	-0.9	168.2*	-4.3	x	19.5
CCNC(=O)C[C@H]1CC[C@@H]2[C@H](COC[C@@H](O)CN2C(=O)C2CCOCC2)O1	-3.1	x	x	x	x
O=C1c2ccccc2C(=O)N1OS(=O)(=O)c1ccccc1	x	x	x	-6.0	x
Cc1ccc(CNc2nc(N)c([N+](=O)[O-])c(NCCO)n2)cc1	-0.3	-2.6	-1.6	0.5	52.4*
COc1cccc(N2CC(=O)Nc3c(oc4nc(-c5ccccc5)cc(C)c34)C2=O)c1	x	2.4	-1.9	8.4	35.3*
CCOC(=O)c1sc2nc(C)nc(Nc3ccccc3)c2c1C	x	1.9	-0.2	7.6	-0.6
CN(C)c1ccc(/C=C(/NC(=O)c2ccccc2)C(=O)NCCN2CCOCC2)cc1	-2.5	-3.4	-3.1	-23.8	27.8
COc1cccc(-c2cc(=O)c3cc(NC(C)=O)ccc3[nH]2)c1	-0.9	115.4*	-1.1	-4.2	17.9
COc1ccc(Oc2coc3c(CN(C)C)c(O)ccc3c2=O)cc1	-1.9	14.8	0.0	3.4	19.1
COc1cccc(/C=N/Nc2nn3cnnc3c3ccccc23)c1	0.2	0.6	-6.4	-3.6	23.4
CCOc1cc(-c2cc(-c3ccccc3)nc(N)c2C#N)ccc1O	0.5	3.8	-6.9	-15.7	-0.4
CCN(CC)c1ccc(C(=O)O)cc1	x	0.0	-1.3	2.8	0.0
Cc1cccn2c(=O)c3cc(C#N)c(=NC(=O)c4ccccc4)n(Cc4ccco4)c3nc12	-0.1	182.4*	-1.4	-14.5	15.9
CNc1cncc(-c2ccc(O)cc2)n1	-1.1	131.4*	-2.2	x	22.6
C[C@H]1CCCCO[C@@H](CN(C)C(=O)NC2CCCCC2)[C@@H](C)CN([C@@H](C)CO)C(=O)c2cc(NC(=O)c3ccccc3)ccc2O1	-2.3	x	x	x	x
C[C@H]1CN([C@@H](C)CO)C(=O)Cc2cc(NS(=O)(=O)c3ccc(Cl)cc3)ccc2O[C@@H]1CN(C)C(=O)NC1CCCCC1	1.8	x	x	x	x
